Bioassay records as filed in PubChem BioAssay.
In the library only some 3.2% were active in any assay of this set; here they are far more common.
GDH-TPI inh = GDH-TPI coupled enzyme inhibition counter-screen | 360,000 compounds, 1.2% hits | inhibition, % at 4.8 µM | GDH-TPI coupled enzyme counterscreen, NADH absorbance; in the data active = inhibition above about 30%;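 note: 0% = DMSO wells and 100% = wells lacking the enzyme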
FBA Mtb inh = Mtb fructose-bisphosphate aldolase inhibition; inhibition, % at 1 µM; AID 588726; 360,000 compounds, 2.3% hits; P9WQA3; purified M. tuberculosis FBA, fluorescence read-out; in the data active = inhibition above about 27%;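 note: 0% = vehicle and 100% = reference inhibitor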
UGM FP inh = blocks M. tuberculosis UGM enzyme; inhibition, % at 10 µM; purified UGM, fluorescence polarization probe displacement; 320,000 compounds, 0.06% hits; P9WIQ1; in the data active = inhibition above about 10%, passing the limit was not always enough
Mtb betalactam = beta-lactam sensitization of Mtb H37Rv. M. tuberculosis H37Rv growth with meropenem, percent inhibition. 330,000 compounds, 0.27% hits. inhibition, % at 25 µM. AID 434955; call rule not given here;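 note: growth measured after seven days incubation then overnight dye step; 0% = bacteria only wells and 100% = bacteria with antibiotic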
SSB-PriA inh = blocks PriA binding to SSB C-terminal tail. 430,000 compounds, 0.6% hits. inhibition, % at 33 µM. AlphaScreen SSBct-PriA binding, biotinylated peptide; in the data active = inhibition mostly above about 37%, no sharp cut-off; inactive = mostly below about 20%;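 note: plate controls were negative control peptide for no effect and reference peptide for full effect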
Rv3671c inh = Rv3671c (M. tuberculosis) protease inhibition | P9WHR9 | 320,000 compounds, 0.048% hits | inhibition, % at 5.96 µM | AID 2606; in the data active = inhibition above about 38%;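 note: extracellular domain of Rv3671c used as enzyme; 0% = enzyme with DMSO and 100% = no enzyme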
Target sequence (P9WHR9 whole entry, looked up, the tested form may be a part): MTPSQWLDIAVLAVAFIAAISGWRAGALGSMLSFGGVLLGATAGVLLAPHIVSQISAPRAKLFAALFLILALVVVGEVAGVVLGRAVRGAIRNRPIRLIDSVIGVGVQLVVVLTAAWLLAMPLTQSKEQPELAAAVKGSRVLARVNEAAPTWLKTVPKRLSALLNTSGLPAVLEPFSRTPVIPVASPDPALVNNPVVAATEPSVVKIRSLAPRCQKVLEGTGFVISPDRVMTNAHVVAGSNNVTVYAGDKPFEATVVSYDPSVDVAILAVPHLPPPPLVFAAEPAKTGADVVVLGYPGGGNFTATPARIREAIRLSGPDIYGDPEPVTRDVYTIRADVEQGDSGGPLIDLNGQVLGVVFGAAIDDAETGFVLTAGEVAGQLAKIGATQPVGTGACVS
* hit, by the source's call; i = inactive; / = not tested or not shown; + = active, no number.

SMILES	GDH-TPI inh	FBA Mtb inh	UGM FP inh	Mtb betalactam	SSB-PriA inh	Rv3671c inh
O=C(CN1CCN(c2nccn2-c2ccccc2F)CC1)N1CCc2ccccc21	/	/	/	/	44*	/
Cc1ccc2c(c1)C1CN(C)CCC1N2Sc1ccccc1[N+](=O)[O-] (stereo not given)	0	1	-1	29	55*	0
Cc1ccc(S(=O)(=O)c2cnc(SCC(=O)NCCc3ccccc3)[nH]c2=O)cc1Cl	/	/	/	/	-5	/
COc1ccccc1N1CCN(C(=O)c2cc3c(s2)CCCCC3)CC1	-8	-4	0	5	-2	-2
CN1C(=O)Cc2cc(NC(=O)c3ccc(-c4ccsc4)cc3)ccc21	/	/	/	/	58*	/
CCc1cc2c(=O)c(-c3ccc(F)cc3)c(C)oc2c(CN2CCCCC2)c1O	/	/	/	/	-8	/
Cc1ccc(N(CN2CCCC2=O)C(=O)COc2ccc(Cl)cc2Cl)cc1Cl	/	/	/	/	-14	/
CCn1c(=N)c(S(=O)(=O)c2ccccc2)cc2c(=O)n3ccccc3nc21	-5	20	1	-1	-2	-6
Cc1cc(OCC(=O)NC(Cc2ccc(Cl)cc2)C(=O)O)c2c(C)cc(=O)oc2c1 (stereo not given)	6	74*	3	-5	-13	-10
CCC(=O)N1CCN(Cc2nc(-c3ccco3)cs2)CC1	/	/	/	/	1	/
Cc1ccc(-c2cc3nc(C)cc(C)n3n2)cc1	-5	9	1	-8	-8	-3
CCN1CCN(C(=O)c2cc3c(OC)c(OC)c(OC)cc3[nH]2)CC1	10	1	-1	0	64*	-2
CCOC(=O)c1c(N)n(C2CC(C)(C)NC(C)(C)C2)c2nc3ccccc3nc12	23	154*	-2	4	7	4
COc1ccc(C=NNc2cc(=O)n(C)c(=O)n2C)cc1OC	/	/	/	/	3	/
Cc1c(CC(=O)N2CCN(C(=O)C3COc4ccccc4O3)CC2)c(=O)oc2cc(O)ccc12 (stereo not given)	13	+	-1	4	-11	0
COc1ccc(-n2c(=C(C#N)C(=O)N3CCN(C)CC3)sc(=Cc3cccs3)c2=O)cc1	/	/	/	/	-5	/
O=S(=O)(c1ccccc1F)N1CCN(c2ccc(Cl)c(Cl)c2)CC1	/	/	/	/	-6	/
CCC(C)(C)NC(=O)C(c1ccc(OC)cc1)N(C(=O)CCC(=O)Nc1cc(C)on1)c1cccc(F)c1 (stereo not given)	1	117*	-1	9	-11	-3
COc1ccc2nc(-c3ccccc3)[nH]c2c1	6	150*	-2	-5	22	-2
Cc1ccc(S(=O)(=O)ON2C(=O)c3ccccc3C2=O)c(C)c1	8	40*	-2	1	-5	5
COc1ccc2nc(C)cc(Nc3ccc(C(=O)O)cc3)c2c1	3	0	1	-6	-11	-10
O=[N+]([O-])c1ccc(C2N(c3ccc(Cl)cc3)CCN2c2ccc(Cl)cc2)cc1	/	/	/	/	19	/
Cc1nnc(NC(=O)c2ccc(COc3cccc4c3OC(C)(C)C4)cc2)s1	/	/	/	/	-3	/
O=C(O)c1ccc(N/N=C/c2cn(Cc3ccc(F)cc3)c3ccccc23)cc1	44*	12	1	10	i	15
Cc1ccc(/C=C2\SC(N3CCCCC3)=NC2=O)cc1	32*	2	1	97	-6	7
SMILES	GDH-TPI inh	FBA Mtb inh	UGM FP inh	Mtb betalactam	SSB-PriA inh	Rv3671c inh
CSc1nsc(SCC(=O)N2CCN(c3ccccc3)CC2)n1	-2	135*	2	100	3	5
CCOc1ccccc1-c1cnc(NC)cn1	19	+	/	/	/	/
Cc1c(Cc2ccccc2)c(=O)oc2c(CN(C)C)c(O)c(Cl)cc12	17	+	-2	-6	-13	-1
COc1ccccc1N1C(=O)c2cccc3c(C(=O)O)ccc(c23)C1=O	24	1	-2	9	1	1
COc1cccc(/C=C2\SC(N3CCCC(C)C3)=NC2=O)c1OC (stereo not given)	33*	0	-1	-7	-6	3
CCN1C(=O)NC(=O)/C(=C\c2cn(CC(=O)N3CCCC3)c3ccccc23)C1=O	-3	-10	52*	12	0	-13
CCN1CCCc2cc(CCNC(=O)Nc3ccccc3)ccc21	/	/	/	/	63*	/
COc1cc2ccccc2cc1C(=O)Nc1onc2c1CCCC2	/	/	/	/	-5	/
COC(=O)NN=Cc1ccc(-c2cc(Cl)ccc2Cl)o1	/	/	/	/	-5	/
O=[N+]([O-])c1ccc(N2CCCCCC2)c2ncccc12	5	-16	-1	4	42*	-1
CS(=O)(=O)c1ccc2nc(NC(=O)c3cc([N+](=O)[O-])cc([N+](=O)[O-])c3)sc2c1	15	-5	3	-1	-10	2
CCOC(=O)c1cc(-c2ccc(/C=N\n3cnnc3)o2)ccc1Cl	47*	1	0	21	/	0
CCOc1ccccc1-n1nnc(C(=O)OCc2nc(-c3cccc(Cl)c3)oc2C)c1C	/	/	/	/	-4	/
CCc1ccc(/C=N\NC(=O)c2ccc(Br)o2)s1	47*	-2	-2	4	/	0
CCN(CC)c1ccc(N=Cc2ccc(N(CC)CC)cc2O)cc1	14	-5	1	61	20	-19
